Results on 39 sequences are retold here after publication PMC4081100, “A DNA-binding-site landscape and regulatory network analysis for NAC transcription factors in Arabidopsis thaliana”.

Sequence of GST-WRKY1(266-371) (Q9SI37 266-371): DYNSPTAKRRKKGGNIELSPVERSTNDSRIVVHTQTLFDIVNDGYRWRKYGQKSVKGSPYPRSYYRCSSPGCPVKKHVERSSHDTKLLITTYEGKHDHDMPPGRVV

The target in this assay is GST-WRKY1(266-371) (Arabidopsis thaliana, UniProt Q9SI37 266-371). In words: universal protein binding microarray (PBM); transcription factors of Arabidopsis thaliana; high values mean tight binding. Particulars: protein: recombinant; tags: GST; dsDNA, one strand shown. In a few lines:
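Cells were induced to make GST-tagged NAC-domain, full-length or DNA-binding-domain proteins, and zinc acetate was added for zinc-finger proteins. These proteins were purified on glutathione–Sepharose 4B, quantified by A280 or anti-GST western blot, and applied in duplicate at 200 to 500 nM final to custom all-10-mer Agilent 4 × 180K arrays that primer extension had made double-stranded. Binding is given as the normalised enrichment score (E-score) for scored gapped and ungapped 8-mers.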
Take ACAGGTCA: the binding signal was 0.443 E-score. To TCGAGTCA belongs 0.417 E-score; to ACCGGTCA, 0.463 E-score. To GCCGGTCA belongs 0.459 E-score. With GACGGTCA the figure was 0.462 E-score. For the sequence CTAGGTCA, the binding signal was found to be 0.428 E-score.

For CGGTCGTC, the binding signal worked out at 0.41 E-score. To AGCGGTCA belongs 0.422 E-score; to GACCGGTC, 0.445 E-score; to AGTCAGCC, 0.415 E-score. With CGACGACC the figure was 0.439 E-score; with GAGTCAGA, 0.419 E-score. As for GGTCAGCA, the binding signal amounted to 0.456 E-score. With GGTCGTCA the figure was 0.41 E-score; with ATGACCGA, 0.405 E-score; with CGATGACC, 0.414 E-score.

Turning to TAGGGTCA, the binding signal was found to be 0.42 E-score. With AGTCTTCG the figure was 0.427 E-score; with AGAGGTCA, 0.425 E-score.

On to CCGGGTCA, for which the binding signal stood at 0.443 E-score. With GACTTTGA the figure was 0.432 E-score; with GTCAGCGA, 0.43 E-score; with CGTGGACC, 0.444 E-score.

Take AGTCAGCA: the binding signal was found to be 0.432 E-score. With GAGGTCAA the figure was 0.485 E-score; with CCGCTGAC, 0.414 E-score. With GCTGACCC the figure was 0.444 E-score. With GCCGTCAA the figure was 0.402 E-score. GGTCAGAA: the binding signal turned out to be 0.444 E-score. To CAGGGTCA belongs 0.403 E-score; to CAGTCAGC, 0.406 E-score. Turning to ATTGACTC, the binding signal stood at 0.47 E-score. To CAAGGTCA belongs 0.425 E-score; to CGAGTCAA, 0.477 E-score; to AAGACCAG, 0.427 E-score.

Turning to TCCGGTCA, the binding signal amounted to 0.445 E-score. Regarding GCTGGTCA, the binding signal is 0.452 E-score. With CGGTCAGC the figure was 0.458 E-score; with AGGGTCAG, 0.403 E-score.
